The source of these data is PubChem BioAssay (Tox21).

Inconclusive results are not listed. Active and inactive are the calls of the source. Calls follow the shape of the dose curve; as a rule, active = well fitted cell-killing curve with a large enough effect in the repeat runs; inconclusive = weak or mixed curves; inactive = flat fitted curve, though single readings scatter.
% is scaled to controls: 0 for no effect and ±100 for the full control effect; potency is read from the fitted curve at half-maximal effect.

The nature of this experiment: qHTS assay to identify small molecule antagonists of the estrogen related receptor (ERR) signaling pathway from Tox21 library - cell viability counter screen (AID 1224834). Also: nearly all actives have a fitted effect of over 30% in size. The conditions noted are these: ERR reporter cells viability, CellTiter-Fluor, 17.5 h; series mostly up to 92.4 µM; viability change, negative = cytotoxic: at the top concentration. An excerpt: National Center for Advancing Translational Sciences [NCATS]
NIH Chemical Genomics Center [NCGC]
U.S. Environmental Protection Agency [EPA]
National Institutes of Environmental Health Sciences [NIEHS]
National Toxicology Program [NTP]
U.S. Food and Drug Administration [FDA]
Estrogen related receptors (ERRs), the first orphan nuclear receptors discovered, play an important role in the control of cellular energy metabolism. ERRs are required for high-energy production in response to the environmental challenges. ERR-alpha was also identified as an adverse marker for breast cancer progression; ERR-alpha-positive tumors have a poor prognosis. To screen and to identify environmental compounds that perturb the ERR signaling pathways could provide valuable information for potential therapeutic or preventive measures in the treatment of metabolic disease. To differentiate true ERR antagonists or agonist from cytotoxic substances, the assay is multiplexed with cell viability assay.
Tox21 Assay Protocol Summary:
The ERR cells were dispensed at 2,000 cells/5 ul/well in 1536-well white plates using a Multidrop dispenser. After the assay plates were incubated at a 37 C/5% CO2 incubator for 6 hours, 23 nL of compounds dissolved in DMSO, positive and negative controls or DMSO only was transferred to the assay plate by a pin tool. The plates were incubated at 37 C for 17.5 hours. 1 ul/well of CellTiter-Fluor reagent was added into the assay plates using a Flying Reagent Dispenser. After 30-minute incubation at 37 C/5% CO2, the fluorescence intensity in the plates was measured using a ViewLux plate reader.
For orientation: In qHTS, concentration-response curves come from the screen itself.
On to `CCCC[N+](C)(CCCC)CCCC`, for which the “viability change, negative = cytotoxic” value is 7.29% (inactive).

`CCCCOC(=O)CCC(C)=O`: the “viability change, negative = cytotoxic” value was 2.52% (inactive).

As for `C[N+](C)(CCOc1ccccc1)Cc1cccs1`, the “viability change, negative = cytotoxic” value is 0.47% [at 42.5 µM] (inactive).

Regarding `CC(C)CC(C)(N)C#N` (stereo not given), the “viability change, negative = cytotoxic” value is 0.694% (inactive).

`CC1(C)OC[C@@H](COC(=O)CCc2ccc(OC[C@@H](O)CNCCNC(=O)N3CCOCC3)cc2)O1`: the “viability change, negative = cytotoxic” value was 5.74% [at 42.5 µM] (inactive).

As to `O=C(O)c1cc(C(=O)O)cc(C(=O)O)c1`, the “viability change, negative = cytotoxic” value is 14.6% (inactive).

For the molecule `CC1=CC(=O)[C@H]2C[C@@H]1C2(C)C`, the “viability change, negative = cytotoxic” value was -0.289% (inactive).

Regarding `CCC(=O)OCc1ccccc1`, the “viability change, negative = cytotoxic” value is -0.351% (inactive).

Take `CC/C=C\CCOC(C)OCC` (stereo not given): the “viability change, negative = cytotoxic” value was -1.57% [at 42.5 µM] (inactive).

On to `[Ca+2]`, for which the “viability change, negative = cytotoxic” value was 0.0874% (inactive).

As for `CO[Si](C)(OC)c1ccccc1`, the “viability change, negative = cytotoxic” value was 2.01% (inactive).

On to `CC1(C)[C@@H]2CC[C@@]1(C)[C@H](O)C2`, for which the “viability change, negative = cytotoxic” value was 4.03% (inactive).

As to `C[N+]12CCC(CC1)C(OC(=O)C(O)(c1ccccc1)c1ccccc1)C2` (stereo not given), the “viability change, negative = cytotoxic” value is 0.767% [at 42.5 µM] (inactive).

With `O=[N+]([O-])c1cncn1CCN1CCOCC1`, the “viability change, negative = cytotoxic” value is -0.453% [at 42.5 µM] (inactive).

Consider `CC[N+](C)(CC)CCOC(=O)C1c2ccccc2Oc2ccccc21`, for which the “viability change, negative = cytotoxic” value was 0.662% [at 42.5 µM] (inactive).

As for `NC(CCC(=O)O)C(=O)O` (stereo not given), the “viability change, negative = cytotoxic” value was 0.457% (inactive).

Consider `CCOc1c(N2CCOCC2)cnn(C)c1=O`, for which the “viability change, negative = cytotoxic” value was -2.37% [at 42.5 µM] (inactive).

As to `Nc1c2c(nc3c1CCC3)CCCC2`, the “viability change, negative = cytotoxic” value is 2.09% [at 42.5 µM] (inactive).

On to `CCCn1cc[n+](C)c1C`, for which the “viability change, negative = cytotoxic” value is -3.39% (inactive).

In the case of `CCCCCCC1CCC(=O)O1` (stereo not given), the “viability change, negative = cytotoxic” value was 0.164% (inactive).

As for `OCCc1ccccn1`, the “viability change, negative = cytotoxic” value was -0.226% (inactive).

In the case of `CC(=O)O[C@@]12CO[C@@H]1C[C@H](O)[C@@]1(C)C(=O)[C@H](O)C3=C(C)[C@@H](OC(=O)[C@H](O)[C@@H](NC(=O)OC(C)(C)C)c4ccccc4)C[C@@](O)([C@@H](OC(=O)c4ccccc4)[C@H]21)C3(C)C`, the Potency was 66.8 nM (active).

On to `CCN(Cc1ccccc1)c1ccccc1`, for which the Potency is 24000 nM (active).

For `NC(=O)N[C@@H](CCC(=O)O)C(=O)O`, the “viability change, negative = cytotoxic” value was 0.281% [at 42.5 µM] (inactive).

On to `NC(N)=NCCN1CCCCCCC1`, for which the viability change, negative = cytotoxic was 1.48% [at 0.349 µM] (inactive).

`CCN[C@H]1C[C@H](C)S(=O)(=O)c2sc(S(N)(=O)=O)cc21`: the “viability change, negative = cytotoxic” value was -3.64% [at 42.5 µM] (inactive).

Take `COc1cc(C(=O)NCc2ccc(OCCN(C)C)cc2)cc(OC)c1OC`: the “viability change, negative = cytotoxic” value is 2.44% [at 42.5 µM] (inactive).

On to `CC(COc1ccccc1)NN` (stereo not given), for which the “viability change, negative = cytotoxic” value was 3.22% [at 42.5 µM] (inactive).

On to `C[C@H]1[C@H](NC(=O)/C(=N/OC(C)(C)C(=O)O)c2csc(N)n2)C(=O)N1S(=O)(=O)O` (stereo in doubt), for which the “viability change, negative = cytotoxic” value was -0.711% [at 42.5 µM] (inactive).

For `CC(C(=O)O)c1cccc(Oc2ccccc2)c1` (stereo not given), the “viability change, negative = cytotoxic” value was -6.04% [at 42.5 µM] (inactive).

In the case of `CN(C)C(=O)Oc1cccc([N+](C)(C)C)c1`, the “viability change, negative = cytotoxic” value is 1.36% [at 42.5 µM] (inactive).

`CC1OC1C1CCC2(C)OC2C1` (stereo not given): the “viability change, negative = cytotoxic” value was 5.67% (inactive).

`CCOC(=O)OC(C)OC1=C(C(=O)Nc2ccccn2)N(C)S(=O)(=O)c2ccccc21` (stereo not given): the “viability change, negative = cytotoxic” value is 0.211% [at 42.5 µM] (inactive).

As to `O=C(O)Cc1csc(-c2ccc(Cl)cc2)n1`, the “viability change, negative = cytotoxic” value was 2.02% [at 42.5 µM] (inactive).

In the case of `CCN1C=CN(C)C1C` (stereo not given), the “viability change, negative = cytotoxic” value was -1.25% (inactive).

For the molecule `CCCc1ncc(C[n+]2ccccc2C)c(N)n1`, the “viability change, negative = cytotoxic” value was 3.12% [at 42.5 µM] (inactive).

On to `O=Cc1cccc(Br)c1`, for which the “viability change, negative = cytotoxic” value was 1.44% (inactive).

As to `Nc1ccccn1`, the “viability change, negative = cytotoxic” value is -6.27% (inactive).

Consider `CCN(C=O)CC`, for which the “viability change, negative = cytotoxic” value is 2.55% (inactive).

As to `Cc1ncc([C@@H](CCCCCCc2ccc3c(n2)NCCC3)CC(=O)O)cn1`, the Potency was 109 nM (active).
